This is a sample that favours compounds with a hit; in the whole collection about 7.9% have one here.
Her2 expr inh – Her2 kinase expression inhibition. P04626. SKBR-3 HER2 protein level, AlphaScreen, 18-24 h; hits give low values. HER2 level % of control, % at 10 µM. 65,000 compounds, 0.69% hits. AID 645;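 active = HER2 level under 5% of the carrier-only control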;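 note: lower value means stronger loss of Her2 protein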
Target sequence (P04626 whole entry, looked up): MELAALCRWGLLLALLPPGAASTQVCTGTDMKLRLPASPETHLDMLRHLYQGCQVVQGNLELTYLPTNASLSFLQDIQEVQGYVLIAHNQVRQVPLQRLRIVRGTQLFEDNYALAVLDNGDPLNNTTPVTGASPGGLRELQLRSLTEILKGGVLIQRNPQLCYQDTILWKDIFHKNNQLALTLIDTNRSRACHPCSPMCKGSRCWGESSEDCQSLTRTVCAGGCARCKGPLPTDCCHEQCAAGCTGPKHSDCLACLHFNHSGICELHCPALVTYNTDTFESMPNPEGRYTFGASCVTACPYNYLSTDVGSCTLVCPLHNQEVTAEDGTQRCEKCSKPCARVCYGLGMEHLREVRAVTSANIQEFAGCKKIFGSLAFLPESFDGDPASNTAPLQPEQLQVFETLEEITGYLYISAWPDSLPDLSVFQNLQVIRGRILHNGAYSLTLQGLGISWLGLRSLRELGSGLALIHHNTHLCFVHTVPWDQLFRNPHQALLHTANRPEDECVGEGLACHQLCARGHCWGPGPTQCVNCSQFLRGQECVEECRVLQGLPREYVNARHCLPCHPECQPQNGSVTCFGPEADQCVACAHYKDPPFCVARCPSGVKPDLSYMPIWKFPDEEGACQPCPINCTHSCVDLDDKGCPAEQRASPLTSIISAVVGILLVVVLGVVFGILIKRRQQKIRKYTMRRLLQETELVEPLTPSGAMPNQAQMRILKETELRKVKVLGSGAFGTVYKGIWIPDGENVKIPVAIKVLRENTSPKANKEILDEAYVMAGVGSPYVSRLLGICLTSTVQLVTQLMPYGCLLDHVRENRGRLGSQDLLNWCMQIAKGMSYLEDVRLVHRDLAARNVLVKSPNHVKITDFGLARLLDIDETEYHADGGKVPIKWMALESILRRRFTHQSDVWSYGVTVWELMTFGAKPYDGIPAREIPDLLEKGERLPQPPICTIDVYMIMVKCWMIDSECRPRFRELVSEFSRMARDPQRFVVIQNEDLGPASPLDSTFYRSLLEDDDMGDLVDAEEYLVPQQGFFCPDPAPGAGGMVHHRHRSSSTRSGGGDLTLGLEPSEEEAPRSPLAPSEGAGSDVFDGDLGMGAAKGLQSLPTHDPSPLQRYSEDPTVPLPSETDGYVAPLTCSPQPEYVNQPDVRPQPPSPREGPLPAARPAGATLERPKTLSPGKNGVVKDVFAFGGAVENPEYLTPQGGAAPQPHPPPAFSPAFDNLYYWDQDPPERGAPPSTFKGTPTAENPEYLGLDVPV
PLAP activator – activates human placental alkaline phosphatase; P05187; purified PLAP enzyme, luminescent substrate read-out; hits give high values; activation fold at 20 µM; 96,000 compounds, 1.2% hits; AID 696; in the data active = activation fold above about 2
M1 antagonist – M1 muscarinic receptor (rat) antagonism; CHO-M1 cells, Fluo-4 calcium, ACh EC80 antagonist mode; hits give low values; B-score at 10 µM; P08482; 64,000 compounds, 3.4% hits;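 active = calcium fluorescence response, raw or row-and-column corrected B-score, differing from the plate sample mean either way at a set confidence level, mostly lower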
Cav3 T inh – inhibitors of human Cav3.2 T-type calcium channel | Cav3.2-expressing cells, Fluo-4 calcium fluorescence FDSS; hits give low values | B-score at 10 µM | 100,000 compounds, 4% hits | AID 449739;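 active = single-dose well whose peak fluorescence ratio is a statistical outlier from its plate by either plate-standardised score or position-corrected B-score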
M1 agonist – activates the M1 muscarinic receptor. CHO-M1 cells, Fluo-4 calcium fluorescence, agonist mode; hits give high values. B-score at 10 µM. 64,000 compounds, 3% hits;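 active = fluorescence rise, raw or as B-score row- and column-corrected plate score, outside the 99.7% band of its plate's samples, either direction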
M1 antag confirm – M1 muscarinic receptor (rat) antagonism, confirmed. shares compounds with M1 antagonist. CHO-M1 cells, Fluo-4 calcium, ACh EC80 antagonism; hits give low values. calcium response (max-min fluorescence) at 10 µM. 1,700 compounds, 43% hits;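 active = calcium response below the same-plate mean of wells given acetylcholine alone at its 80%-effect dose, minus 3 SD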
mGluR4 antag – mGluR4 (human) activity, M1 antagonist secondary assay; fluorescence response (max-min) at 10 µM; CHO-mGluR4 calcium flux, Fluo-4 fluorescence, glutamate EC80; hits give low values; AID 678; shares compounds with M1 antagonist; 1,700 compounds, 0.9% hits;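 active = fluorescence response below the plate's average for near-maximal glutamate wells, less 3 SD of those wells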;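 note: raw unnormalized fluorescence span taken in the window right after glutamate addition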
Of the large screens only hits and unclear results are named; the others gave an inactive call (follow-up assays come after a bar, where shown).

Cc1nc2c(o1)CCc1ccccc1C2N1CCN(C)CC1 (centres undefined)	M1 antagonist -14.7 | M1 antag confirm 20.1 | mGluR4 antag inactive
CC1CC(C)CN(C(=O)c2ccc3c(=O)n(Cc4ccc5c(c4)OCO5)c(=S)[nH]c3c2)C1 (centres undefined)	none (no result: Her2 expr inh, M1 antagonist, M1 agonist)
COc1c(C)cc(Br)cc1C(=O)Nc1ccc(N2CCN(S(C)(=O)=O)CC2)cc1	M1 antagonist -1.9 | M1 antag confirm inactive | mGluR4 antag inactive
CCC(Sc1nc(-c2ccccc2)c(C#N)c(=O)[nH]1)C(=O)Nc1nnc(C)s1 (centres undefined)	none (no result: Her2 expr inh, M1 antagonist, M1 agonist)
O=C(O)c1cc2c([nH]c1=O)CCCC2	none
C=CCn1c(NCc2ccc(N(C)C)cc2)nc2ccccc21	M1 antagonist -2.27 | M1 antag confirm inactive | mGluR4 antag inactive
N=c1sccn1CC(=O)NCCc1ccc(Cl)cc1	M1 antagonist -4.72 | M1 antag confirm 408 | mGluR4 antag inactive
Cc1cccc(C)c1NC(=O)C(=O)NCc1ccccn1	none (no result: Her2 expr inh, M1 antagonist, M1 agonist)
Cc1cc(C)nc(NC2=NCCN2C(=O)Nc2ccc(Cl)c(Cl)c2)n1	M1 antagonist -4.09 (no result: PLAP activator, Cav3 T inh) | M1 antag confirm inactive | mGluR4 antag inactive
COc1ccc(-c2csc(NC(C)c3nc4cc(C(=O)NCCCO)ccc4n3Cc3ccc(C)cc3)n2)cc1 (centres undefined)	none (no result: Her2 expr inh, PLAP activator, M1 antagonist, M1 agonist)
CCCc1c(CC)c(=N)c2ccccc2n1C	none
CSc1cccc(NC(=O)C2CCN(S(=O)(=O)c3ccc(F)cc3)CC2)c1	none
Cc1ccc(NC(=O)c2ccc(Cl)c(N3C(=O)C=CC3=O)c2)cc1	none (no result: Her2 expr inh, M1 antagonist, M1 agonist)
COc1ccc(C2(CN(C(C)=O)C(C)=O)CCCC2)cc1OC	M1 antagonist -14.4 | M1 antag confirm inactive | mGluR4 antag inactive
Cc1c(N=CC=Nc2c(C)n(C)n(-c3ccccc3)c2=O)c(=O)n(-c2ccccc2)n1C	none (no result: M1 antagonist, Cav3 T inh, M1 agonist)
O=C(Nc1cccc(Cl)c1)NC1CCCCC1	M1 antagonist -2.21 | M1 antag confirm inactive | mGluR4 antag inactive
Cn1c(SCCN2CCCCC2)nnc1-c1ccccc1Br	M1 antagonist -2 | M1 antag confirm 561 | mGluR4 antag inactive
Cc1sc2ncnc(SCC(=O)c3cccs3)c2c1C	none (no result: M1 antagonist, M1 agonist)
CCCN(CCC)Cc1cc2ccccc2c2c1COC2	none (no result: Her2 expr inh, M1 antagonist, M1 agonist)
CCOC(=O)c1ccc(CSc2ncn[nH]2)o1	none
N#Cc1c(NCc2ccccc2)ccnc1NCc1cccnc1	M1 antagonist -4.26 | M1 antag confirm 441 | mGluR4 antag inactive
Cc1csc(NC(=O)c2ccccc2C(=O)O)n1	M1 antagonist -3.03 | M1 antag confirm inactive | mGluR4 antag inactive
OCCN1CCN(Cc2cccc(Oc3ccc(Cl)cc3)c2)CC1	M1 antagonist -2.87 | M1 antag confirm 378 | mGluR4 antag inactive
O=C1NC[C@H](Cc2ccccc2)N(CC2CCCCC2)C1=O	none (no result: Her2 expr inh, PLAP activator, M1 antagonist, M1 agonist)
COc1ccc(C(=O)N2CCN(c3nnnn3-c3ccccc3)CC2)cc1OC	none
CN(C)c1ccc(C2C3=C(CCCC3=O)OC3=C2C(=O)CCC3)cc1	M1 antagonist -10.2 | M1 antag confirm 400 | mGluR4 antag inactive
COC(=O)c1ccccc1NC(=O)COc1ccccc1	none
CC(=O)N1CCc2cc(S(=O)(=O)NCCC3=CCCCC3)ccc21	none (no result: PLAP activator, Cav3 T inh)
Cc1nc(NCc2ccco2)[nH]c(=O)c1CCC(C)C	M1 antagonist -2.43 (no result: Cav3 T inh) | M1 antag confirm inactive | mGluR4 antag inactive
COC(=O)C(Cc1ccccc1)NC(=O)CSc1nc(N)cc(=O)[nH]1 (centres undefined)	none
Cc1ccc(N(CC(=O)Nc2cccc(C)c2)S(=O)(=O)c2cccc3nonc23)cc1	none
COc1ccc(S(=O)(=O)N2CCSC2c2ccc(N)cc2)cc1 (centres undefined)	none
COC(=O)Cn1cc(C(=O)C2CC2)c2ccccc21	M1 antagonist -1.59 | M1 antag confirm inactive | mGluR4 antag inactive
Cc1cccc(-n2nc3c(c2NC(=O)c2ccc(S(=O)(=O)N4CCOCC4)cc2)CSC3)c1C	none (no result: Cav3 T inh)
COc1cc2c(C(=O)N3CCN(c4cccc(Cl)c4)CC3)cn(CC(C)C)c(=O)c2cc1OC	none (no result: Her2 expr inh, M1 antagonist, Cav3 T inh, M1 agonist)
Cn1c(SCC(=O)Nc2ccc3nc(SCC(=O)N4CCCC4)sc3c2)nnc1-c1ccccc1	none (no result: Her2 expr inh, M1 antagonist, M1 agonist)
CC(C)CNCC(=O)N1c2ccccc2Sc2ccccc21	none (no result: Her2 expr inh, M1 antagonist, M1 agonist)
CCCCNC(=O)CN1C(=O)NC2(CCCc3ccccc32)C1=O (centres undefined)	none (no result: Her2 expr inh, M1 antagonist, M1 agonist)
COCCn1c(Sc2nc(C)cs2)nc2c1c(=O)[nH]c(=O)n2C	M1 antagonist -4.1 (no result: Cav3 T inh) | M1 antag confirm inactive | mGluR4 antag inactive
Cn1c(SCC(=O)c2cc3ccccc3o2)nnc1-c1ccccc1	M1 antagonist -2.01 | M1 antag confirm inactive | mGluR4 antag inactive
Nc1cc(Cl)nc(N/N=C/c2ccccc2[N+](=O)[O-])n1	none (no result: Her2 expr inh, M1 antagonist, M1 agonist)
Cc1cc(Oc2ccccc2)nc(-c2ccccc2)n1	none
CCN1CCc2nc(SCC(=O)Nc3ccc(OC)cc3)c(C#N)cc2C1	M1 antagonist -0.73 | M1 antag confirm inactive | mGluR4 antag inactive
O=C(Nc1ccccc1-c1ccccc1)C1CCCN(c2ncccn2)C1 (centres undefined)	none
Clc1ccc2c(N3CCCC3)ccnc2c1	M1 antagonist -3 | M1 antag confirm inactive | mGluR4 antag inactive
O=C(CSc1nnnn1-c1ccc(F)cc1)Nc1nc2ccccc2s1	none (no result: Her2 expr inh, M1 antagonist, M1 agonist)
C=CCOC(=O)C1=C[C@H](c2coc3ccccc3c2=O)C[C@H](OCCCCO)O1	none (no result: Her2 expr inh, PLAP activator, M1 antagonist, M1 agonist)
O=S(=O)(Nc1nc2ccccc2[nH]1)c1ccc(Cl)cc1	M1 antagonist -16.4 | M1 antag confirm 69.5 | mGluR4 antag inactive
CN1/C(=C\C(=O)c2ccco2)c2ccccc2CC1(C)C	M1 antagonist -2.92 | M1 antag confirm inactive | mGluR4 antag inactive
CC1CCCN(c2nc3ccsc3c(=O)s2)C1 (centres undefined)	M1 antagonist -7.25 | M1 antag confirm 273 | mGluR4 antag inactive
COC(=O)C(Cc1cnc[nH]1)NC(=O)C1CCC(=O)N1 (centres undefined)	none
Cc1cc(/C=N\NC(=O)CC(=O)NC2CCCCC2)c(C)n1-c1ccc(Cl)c(Cl)c1	none (no result: Her2 expr inh, M1 antagonist, M1 agonist)
Cn1ccnc1SCC(=O)c1cc2ccccc2o1	M1 antagonist -3.25 | M1 antag confirm inactive | mGluR4 antag inactive
Cc1nc2c(C(=O)N3CCN(c4ccccn4)CC3)cnn2c(C)c1Cc1cccc(Cl)c1	M1 antagonist -2.33 | M1 antag confirm inactive | mGluR4 antag inactive
CCOC(=O)C1CCCN(c2c(NCCCN(CC)c3cccc(C)c3)c(=O)c2=O)C1 (centres undefined)	M1 antagonist -5.23 | M1 antag confirm inactive | mGluR4 antag inactive
COc1ccc(N/N=C(/C#N)S(=O)(=O)c2nsc(C)c2C#N)cc1	none (no result: Her2 expr inh, M1 antagonist, M1 agonist)
COC(=O)c1cc2ccsc2n1Cc1nc(-c2ccc(OC)cc2)oc1C	M1 antagonist -5.47 | M1 antag confirm 474 | mGluR4 antag inactive

Screens (PubChem)
